Reference: the supplement of paper PMC11732987, “Enantioselective OTUD7B fragment discovery through chemoproteomics screening and high-throughput optimisation” (Communications Chemistry, 2025)

How the values were obtained:
Assay in all cases: log2 ratio of Biotin-Ahx-Ub-VS probe labelling (fragment/DMSO); higher = less target engagement (more negative = stronger competition), active = hit call of the paper (q ≤ 0.05, log2 ratio ≤ -1)
Details in all cases: compound concentration: 200 uM; treatment time: 3 h
USP34 = USP34 (UniProt Q70CQ2)
Procedure, shortened: (§1)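 Fragment (200 µM) or vehicle was incubated for 3 h with triplicate HEK293T lysate samples of 495 µg, which were then treated with Biotin-Ahx-Ub-VS at 0.5 µM final for 1 h. Labelled DUBs were enriched on NeutrAvidin, digested with LysC and trypsin, and analysed by diaPASEF LC-MS/MS. Values are average log2 fragment/vehicle ratios from an unpaired t-test on global-median-normalised Spectronaut label-free quantities, using proteins with ≥2 unique peptides.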

USP36 = target: T1, USP36 (UniProt Q9P275)
T1 sequence (whole entry): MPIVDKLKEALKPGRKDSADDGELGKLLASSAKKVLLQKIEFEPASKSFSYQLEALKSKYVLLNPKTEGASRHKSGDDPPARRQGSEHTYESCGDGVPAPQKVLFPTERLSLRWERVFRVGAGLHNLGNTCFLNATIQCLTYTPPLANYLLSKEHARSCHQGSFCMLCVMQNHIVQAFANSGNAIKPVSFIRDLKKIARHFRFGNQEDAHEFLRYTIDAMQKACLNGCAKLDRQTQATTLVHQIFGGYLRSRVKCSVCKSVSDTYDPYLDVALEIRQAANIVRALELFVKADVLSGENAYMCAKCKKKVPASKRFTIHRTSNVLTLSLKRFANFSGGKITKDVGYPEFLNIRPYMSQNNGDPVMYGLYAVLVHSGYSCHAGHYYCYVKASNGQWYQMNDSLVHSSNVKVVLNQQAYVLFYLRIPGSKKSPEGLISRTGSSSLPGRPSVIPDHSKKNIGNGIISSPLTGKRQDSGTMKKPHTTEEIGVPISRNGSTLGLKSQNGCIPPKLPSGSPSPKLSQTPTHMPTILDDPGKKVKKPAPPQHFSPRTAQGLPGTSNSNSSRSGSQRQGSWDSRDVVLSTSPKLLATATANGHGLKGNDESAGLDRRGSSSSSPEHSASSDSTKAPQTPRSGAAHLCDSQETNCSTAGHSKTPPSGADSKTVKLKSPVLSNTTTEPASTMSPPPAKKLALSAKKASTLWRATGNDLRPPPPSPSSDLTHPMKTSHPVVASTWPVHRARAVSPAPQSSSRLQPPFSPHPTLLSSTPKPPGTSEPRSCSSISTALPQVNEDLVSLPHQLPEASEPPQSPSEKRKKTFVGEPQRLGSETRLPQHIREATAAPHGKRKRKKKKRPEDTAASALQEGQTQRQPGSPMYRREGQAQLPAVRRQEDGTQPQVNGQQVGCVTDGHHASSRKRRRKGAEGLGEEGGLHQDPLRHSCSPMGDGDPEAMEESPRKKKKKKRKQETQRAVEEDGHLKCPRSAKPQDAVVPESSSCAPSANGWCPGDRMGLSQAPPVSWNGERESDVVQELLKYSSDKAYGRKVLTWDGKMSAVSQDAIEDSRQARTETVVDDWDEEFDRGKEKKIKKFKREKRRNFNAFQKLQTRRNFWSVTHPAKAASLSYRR
Procedure, shortened: as §1

USP38 = target: T2, USP38 (UniProt Q8NB14)
T2 sequence (whole entry): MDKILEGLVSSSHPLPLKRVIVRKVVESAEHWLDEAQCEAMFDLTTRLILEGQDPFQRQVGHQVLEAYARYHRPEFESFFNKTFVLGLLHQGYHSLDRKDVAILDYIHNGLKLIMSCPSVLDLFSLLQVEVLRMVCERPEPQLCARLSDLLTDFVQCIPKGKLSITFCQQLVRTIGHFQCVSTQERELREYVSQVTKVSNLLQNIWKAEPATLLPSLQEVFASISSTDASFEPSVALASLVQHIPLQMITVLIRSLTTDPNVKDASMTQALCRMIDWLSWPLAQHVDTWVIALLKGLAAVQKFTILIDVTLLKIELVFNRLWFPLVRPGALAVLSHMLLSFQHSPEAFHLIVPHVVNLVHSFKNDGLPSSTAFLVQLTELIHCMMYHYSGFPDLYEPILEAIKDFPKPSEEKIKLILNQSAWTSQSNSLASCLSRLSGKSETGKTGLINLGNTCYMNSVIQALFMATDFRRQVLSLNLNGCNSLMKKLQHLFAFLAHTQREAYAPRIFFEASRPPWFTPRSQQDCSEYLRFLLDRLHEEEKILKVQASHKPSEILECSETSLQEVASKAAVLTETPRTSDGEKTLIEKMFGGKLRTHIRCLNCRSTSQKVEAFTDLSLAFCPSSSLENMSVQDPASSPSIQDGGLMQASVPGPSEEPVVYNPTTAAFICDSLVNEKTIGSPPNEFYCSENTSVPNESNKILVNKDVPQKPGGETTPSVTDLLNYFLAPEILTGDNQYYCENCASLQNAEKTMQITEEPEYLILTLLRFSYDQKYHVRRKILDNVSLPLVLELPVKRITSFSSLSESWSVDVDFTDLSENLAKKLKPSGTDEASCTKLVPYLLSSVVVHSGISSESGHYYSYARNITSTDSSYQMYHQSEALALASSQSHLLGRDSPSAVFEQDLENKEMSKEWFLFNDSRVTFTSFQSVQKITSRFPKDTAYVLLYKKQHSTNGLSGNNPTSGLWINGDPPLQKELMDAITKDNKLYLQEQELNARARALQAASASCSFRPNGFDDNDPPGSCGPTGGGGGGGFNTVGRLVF
Procedure, shortened: as §1

USP39 = target: T3, USP39 (UniProt Q53GS9)
T3 sequence (whole entry): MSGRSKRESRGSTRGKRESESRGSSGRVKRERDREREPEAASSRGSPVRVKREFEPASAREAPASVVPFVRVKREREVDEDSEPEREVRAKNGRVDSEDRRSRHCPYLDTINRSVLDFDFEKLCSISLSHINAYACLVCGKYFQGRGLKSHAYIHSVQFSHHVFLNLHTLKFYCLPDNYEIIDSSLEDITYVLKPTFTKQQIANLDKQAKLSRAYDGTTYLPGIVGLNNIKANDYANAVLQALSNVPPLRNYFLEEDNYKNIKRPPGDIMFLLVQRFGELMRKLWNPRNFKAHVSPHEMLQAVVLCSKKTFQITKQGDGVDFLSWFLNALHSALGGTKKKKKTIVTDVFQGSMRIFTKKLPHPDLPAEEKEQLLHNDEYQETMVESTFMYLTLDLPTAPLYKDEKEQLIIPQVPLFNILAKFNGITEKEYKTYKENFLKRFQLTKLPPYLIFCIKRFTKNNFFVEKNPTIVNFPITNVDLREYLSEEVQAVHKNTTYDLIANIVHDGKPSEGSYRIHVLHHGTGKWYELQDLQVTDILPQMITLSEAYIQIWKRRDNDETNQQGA
Procedure, shortened: as §1

USP4 = target: T4, USP4 (UniProt Q13107)
T4 sequence (whole entry): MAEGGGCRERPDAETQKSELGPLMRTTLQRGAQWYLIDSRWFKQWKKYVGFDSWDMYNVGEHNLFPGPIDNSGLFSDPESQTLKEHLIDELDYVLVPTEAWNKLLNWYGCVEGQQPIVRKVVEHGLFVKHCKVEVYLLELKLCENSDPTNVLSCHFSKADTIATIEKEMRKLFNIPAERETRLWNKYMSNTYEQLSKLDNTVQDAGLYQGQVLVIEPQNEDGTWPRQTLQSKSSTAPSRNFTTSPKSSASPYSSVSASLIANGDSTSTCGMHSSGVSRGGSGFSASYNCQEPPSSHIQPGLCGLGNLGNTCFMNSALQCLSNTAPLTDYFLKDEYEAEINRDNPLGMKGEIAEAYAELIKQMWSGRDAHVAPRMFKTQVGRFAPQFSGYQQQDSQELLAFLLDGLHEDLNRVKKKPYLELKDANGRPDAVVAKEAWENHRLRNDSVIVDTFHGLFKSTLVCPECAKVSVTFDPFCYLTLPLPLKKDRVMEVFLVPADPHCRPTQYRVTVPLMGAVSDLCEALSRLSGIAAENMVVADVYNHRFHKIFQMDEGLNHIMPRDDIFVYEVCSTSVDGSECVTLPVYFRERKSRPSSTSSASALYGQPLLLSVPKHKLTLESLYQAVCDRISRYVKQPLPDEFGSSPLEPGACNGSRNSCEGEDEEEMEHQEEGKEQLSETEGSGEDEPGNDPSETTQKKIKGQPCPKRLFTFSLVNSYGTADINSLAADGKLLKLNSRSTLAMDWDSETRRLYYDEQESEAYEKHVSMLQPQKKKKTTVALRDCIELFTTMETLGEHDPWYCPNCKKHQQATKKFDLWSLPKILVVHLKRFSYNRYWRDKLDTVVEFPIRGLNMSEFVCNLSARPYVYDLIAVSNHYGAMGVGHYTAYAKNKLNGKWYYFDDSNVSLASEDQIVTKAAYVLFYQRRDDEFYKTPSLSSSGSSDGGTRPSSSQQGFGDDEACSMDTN
Procedure, shortened: as §1

Measured: log2 ratio of Biotin-Ahx-Ub-VS probe labelling

Sequence of USP34 (Q70CQ2 whole entry, the tested form may be a part): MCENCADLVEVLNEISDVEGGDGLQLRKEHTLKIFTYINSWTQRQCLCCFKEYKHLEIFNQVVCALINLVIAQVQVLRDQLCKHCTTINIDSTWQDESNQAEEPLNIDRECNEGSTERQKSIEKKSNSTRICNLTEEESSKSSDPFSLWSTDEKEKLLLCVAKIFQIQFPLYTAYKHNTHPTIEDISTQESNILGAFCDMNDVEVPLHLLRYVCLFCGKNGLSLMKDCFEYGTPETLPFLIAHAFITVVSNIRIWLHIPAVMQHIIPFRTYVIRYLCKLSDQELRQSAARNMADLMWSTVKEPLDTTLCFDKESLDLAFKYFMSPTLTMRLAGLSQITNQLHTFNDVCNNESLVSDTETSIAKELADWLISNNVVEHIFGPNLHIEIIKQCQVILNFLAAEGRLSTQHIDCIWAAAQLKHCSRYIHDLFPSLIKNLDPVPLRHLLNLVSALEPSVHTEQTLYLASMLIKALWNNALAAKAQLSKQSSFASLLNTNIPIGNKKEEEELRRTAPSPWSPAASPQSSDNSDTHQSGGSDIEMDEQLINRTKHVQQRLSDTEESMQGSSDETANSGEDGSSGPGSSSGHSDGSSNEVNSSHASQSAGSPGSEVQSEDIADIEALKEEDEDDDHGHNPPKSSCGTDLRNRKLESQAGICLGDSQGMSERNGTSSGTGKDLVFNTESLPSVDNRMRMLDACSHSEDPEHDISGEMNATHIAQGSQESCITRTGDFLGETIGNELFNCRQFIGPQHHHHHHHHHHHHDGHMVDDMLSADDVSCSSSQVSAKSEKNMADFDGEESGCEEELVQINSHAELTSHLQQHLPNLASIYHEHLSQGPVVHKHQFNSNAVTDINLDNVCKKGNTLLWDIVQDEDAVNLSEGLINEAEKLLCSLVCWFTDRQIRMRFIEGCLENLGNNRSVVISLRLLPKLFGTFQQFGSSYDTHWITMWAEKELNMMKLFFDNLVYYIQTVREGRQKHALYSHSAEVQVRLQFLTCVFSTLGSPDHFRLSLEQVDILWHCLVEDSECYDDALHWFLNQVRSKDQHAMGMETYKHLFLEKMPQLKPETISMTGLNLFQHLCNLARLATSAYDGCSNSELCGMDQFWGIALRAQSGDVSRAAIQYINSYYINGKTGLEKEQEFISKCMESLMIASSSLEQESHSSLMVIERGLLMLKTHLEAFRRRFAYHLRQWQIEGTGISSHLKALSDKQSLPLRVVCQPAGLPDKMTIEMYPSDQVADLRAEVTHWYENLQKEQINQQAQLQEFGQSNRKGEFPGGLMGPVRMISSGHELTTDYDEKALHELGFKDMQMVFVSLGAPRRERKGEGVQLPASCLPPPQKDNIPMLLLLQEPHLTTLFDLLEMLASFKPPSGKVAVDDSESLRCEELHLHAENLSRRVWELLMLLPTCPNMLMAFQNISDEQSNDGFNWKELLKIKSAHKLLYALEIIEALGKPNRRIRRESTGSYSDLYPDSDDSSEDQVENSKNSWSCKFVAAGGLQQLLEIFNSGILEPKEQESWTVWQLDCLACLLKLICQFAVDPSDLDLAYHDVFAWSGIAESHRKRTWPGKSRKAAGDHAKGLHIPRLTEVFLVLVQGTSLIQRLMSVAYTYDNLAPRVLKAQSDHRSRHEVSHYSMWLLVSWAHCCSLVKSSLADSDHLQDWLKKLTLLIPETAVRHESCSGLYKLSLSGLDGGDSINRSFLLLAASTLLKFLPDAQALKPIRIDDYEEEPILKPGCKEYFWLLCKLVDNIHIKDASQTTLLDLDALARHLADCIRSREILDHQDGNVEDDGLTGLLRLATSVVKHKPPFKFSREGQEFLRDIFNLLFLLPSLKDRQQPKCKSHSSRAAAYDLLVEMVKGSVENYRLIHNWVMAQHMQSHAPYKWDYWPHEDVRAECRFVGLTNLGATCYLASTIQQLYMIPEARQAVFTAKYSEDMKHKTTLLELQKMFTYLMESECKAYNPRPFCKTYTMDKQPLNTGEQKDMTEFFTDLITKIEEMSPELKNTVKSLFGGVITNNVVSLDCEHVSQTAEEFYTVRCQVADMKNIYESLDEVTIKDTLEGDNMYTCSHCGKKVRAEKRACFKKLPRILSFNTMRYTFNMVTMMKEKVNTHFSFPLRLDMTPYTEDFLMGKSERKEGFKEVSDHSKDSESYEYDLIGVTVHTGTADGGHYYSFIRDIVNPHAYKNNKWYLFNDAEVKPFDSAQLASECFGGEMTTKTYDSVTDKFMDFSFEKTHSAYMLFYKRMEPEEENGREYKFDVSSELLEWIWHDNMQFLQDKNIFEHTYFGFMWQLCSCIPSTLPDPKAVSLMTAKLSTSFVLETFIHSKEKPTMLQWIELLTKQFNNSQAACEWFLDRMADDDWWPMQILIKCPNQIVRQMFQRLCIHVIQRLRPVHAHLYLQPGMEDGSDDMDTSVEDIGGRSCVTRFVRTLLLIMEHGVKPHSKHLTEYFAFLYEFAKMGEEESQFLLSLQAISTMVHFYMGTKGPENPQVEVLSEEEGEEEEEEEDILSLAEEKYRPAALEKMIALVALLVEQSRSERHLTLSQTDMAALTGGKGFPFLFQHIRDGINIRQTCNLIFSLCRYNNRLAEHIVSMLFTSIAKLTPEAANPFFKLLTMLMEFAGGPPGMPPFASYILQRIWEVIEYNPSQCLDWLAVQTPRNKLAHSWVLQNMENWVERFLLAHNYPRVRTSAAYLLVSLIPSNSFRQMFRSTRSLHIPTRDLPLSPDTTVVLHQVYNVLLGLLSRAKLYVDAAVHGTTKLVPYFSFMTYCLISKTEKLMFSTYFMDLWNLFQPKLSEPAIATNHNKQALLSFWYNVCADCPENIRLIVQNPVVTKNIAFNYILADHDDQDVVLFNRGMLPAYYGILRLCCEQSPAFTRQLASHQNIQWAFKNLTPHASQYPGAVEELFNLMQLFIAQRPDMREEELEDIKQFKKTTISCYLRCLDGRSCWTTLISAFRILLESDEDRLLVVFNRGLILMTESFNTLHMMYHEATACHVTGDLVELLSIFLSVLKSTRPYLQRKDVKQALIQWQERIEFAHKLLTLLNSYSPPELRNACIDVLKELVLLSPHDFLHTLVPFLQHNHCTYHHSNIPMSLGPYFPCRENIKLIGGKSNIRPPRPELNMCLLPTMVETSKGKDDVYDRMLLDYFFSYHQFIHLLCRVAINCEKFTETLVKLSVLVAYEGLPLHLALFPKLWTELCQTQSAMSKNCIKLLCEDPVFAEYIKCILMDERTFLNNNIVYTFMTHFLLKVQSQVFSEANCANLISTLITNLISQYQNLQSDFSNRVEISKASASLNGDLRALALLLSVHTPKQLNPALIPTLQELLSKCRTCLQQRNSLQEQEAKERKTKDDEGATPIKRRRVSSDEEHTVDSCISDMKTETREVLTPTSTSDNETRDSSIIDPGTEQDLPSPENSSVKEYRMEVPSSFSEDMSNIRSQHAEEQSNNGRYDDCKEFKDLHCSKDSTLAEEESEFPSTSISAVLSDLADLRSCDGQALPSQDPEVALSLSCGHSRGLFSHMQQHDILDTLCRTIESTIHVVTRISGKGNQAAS

Cc1ncc2c(n1)CCN(C(=O)CCl)C2
inactive: USP34 -0.14 | USP36 -0.0392 | USP38 -0.067 | USP39 0.0209 | USP4 -0.35
